Bioassay records as filed in PubChem BioAssay.
BAZ2B block: qHTS Assay for Inhibitors of BAZ2B; AID 504333, 2011; Bromodomain adjacent to zinc finger domain protein 2B (Homo sapiens), Q9UIF8; Potency, µM (doses to about 114 µM), for inactives: at the top dose activity change, negative = inhibition, actives largely listed as inhibitors; AlphaScreen BAZ2B-H3K14Ac peptide displacement; actives 4.4% (n = 360,000); further: on the % scale 0 is the no-effect control and ±100 the full control effect; nearly all actives have a fitted effect of over 60% in size
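Protein-peptide AlphaScreen: BAZ2B 50 nM, b-H3K14Ac 50 nM, 1x PBS pH 7.4 + 0.01% Tween-20. Preincubation 30 min RT; cpd 30 min RT (top 110 uM); beads 20 min RT, light-protected.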
HP1b chromo inh: HTS for Inhibitors of HP1-beta Chromodomain Interactions with Methylated Histone Tails. Chromobox protein homolog 1 (Homo sapiens), P83916. AlphaScreen HP1-beta / biotin-H3K9me3 peptide binding. Potency, µM (titrated, usually from 114 µM), without a hit: top-dose activity change, negative = inhibition, most hits filed as inhibitors. actives 0.56% (n = 390,000). AID 540317, 2011; further: nearly all actives have a fitted effect of over 70% in size
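HP1-beta protein (50 nM final) preincubated 30 min at room temperature with biotinylated H3(1-18)K9me3 peptide (50 nM) in PBS pH 7.4, 0.01% Tween-20, then compound added for 30 min. AlphaScreen streptavidin donor/nickel chelate acceptor beads (10 ug/mL final), 30 min dark, luminescence read.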
JMJD2A Tudor inh: qHTS Assay for Inhibitors of JMJD2A-Tudor Domain | AlphaScreen JMJD2A-Tudor / H3K4me3 peptide binding | actives 4.4% (n = 390,000) | Potency, µM (series often up to 114 µM), without a hit: at the highest dose activity change, negative = inhibition, hits mostly inhibitors | AID 504339, 2011 | Lysine-specific demethylase 4A (Homo sapiens), O75164; further: on the % scale 0 is the no-effect control and ±100 the full control effect; nearly all actives have a fitted effect of over 50% in size
Target sequence (O75164 whole entry, looked up, the tested form may be a part): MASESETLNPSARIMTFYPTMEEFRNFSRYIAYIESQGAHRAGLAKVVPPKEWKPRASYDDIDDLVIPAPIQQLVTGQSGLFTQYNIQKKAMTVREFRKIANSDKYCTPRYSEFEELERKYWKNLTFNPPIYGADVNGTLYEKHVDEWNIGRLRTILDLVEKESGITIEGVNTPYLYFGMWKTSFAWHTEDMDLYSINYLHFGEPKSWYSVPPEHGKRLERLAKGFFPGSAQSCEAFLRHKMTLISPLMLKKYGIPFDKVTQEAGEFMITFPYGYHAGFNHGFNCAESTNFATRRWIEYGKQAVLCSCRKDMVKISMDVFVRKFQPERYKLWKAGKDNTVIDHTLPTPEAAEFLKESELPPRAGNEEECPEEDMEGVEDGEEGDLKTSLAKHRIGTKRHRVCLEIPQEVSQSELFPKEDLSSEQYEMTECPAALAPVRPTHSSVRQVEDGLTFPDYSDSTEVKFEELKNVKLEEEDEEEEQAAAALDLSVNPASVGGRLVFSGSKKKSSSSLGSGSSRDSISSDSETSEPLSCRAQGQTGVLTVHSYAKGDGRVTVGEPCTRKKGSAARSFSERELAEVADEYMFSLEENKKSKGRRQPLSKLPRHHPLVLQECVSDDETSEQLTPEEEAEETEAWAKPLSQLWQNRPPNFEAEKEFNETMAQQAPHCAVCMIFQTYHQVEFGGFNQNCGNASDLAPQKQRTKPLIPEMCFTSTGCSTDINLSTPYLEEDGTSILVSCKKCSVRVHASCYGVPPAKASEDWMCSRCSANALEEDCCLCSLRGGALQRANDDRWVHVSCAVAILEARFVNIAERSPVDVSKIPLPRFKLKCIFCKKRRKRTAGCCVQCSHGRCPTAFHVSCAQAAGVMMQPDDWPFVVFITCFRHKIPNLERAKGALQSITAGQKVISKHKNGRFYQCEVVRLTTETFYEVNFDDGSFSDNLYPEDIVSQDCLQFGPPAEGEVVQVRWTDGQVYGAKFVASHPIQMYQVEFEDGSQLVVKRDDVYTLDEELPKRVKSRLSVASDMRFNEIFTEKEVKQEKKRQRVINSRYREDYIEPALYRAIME
Sfp inh: qHTS Assay for Inhibitors of Bacillus subtilis Sfp phosphopantetheinyl transferase (PPTase); Biochemical Sfp PPTase activity, qHTS; actives 3.5% (n = 310,000); 4'-phosphopantetheinyl transferase ffp (Bacillus subtilis), Q9F4F7; Potency, µM, for inactives: largest response in the series, negative = inhibition, actives largely listed as inhibitors;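 further: the enzyme is Sfp with the accession as filed and its product quenches rhodamine fluorescence; 0% = enzyme reaction without inhibitor and -100% = no enzyme wells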
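Fluorescence-quenching assay with 15 nM Sfp, 5 uM rhodamine-CoA and 12.5 uM BHQ-2-labelled ybbR peptide in pH 7.6 Hepes/MgCl2 buffer. Enzyme was pre-incubated with compound for 15 min at room temperature. Rate was taken from the 30-min fluorescence change (525/598 nm).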
G9a inh: qHTS Assay for Inhibitors of Histone Lysine Methyltransferase G9a | Histone-lysine N-methyltransferase EHMT2 (Homo sapiens), Q96KQ7 | G9a H3K9 monomethylation, AlphaScreen, 2 h | Potency, µM (highest dose often 102 µM), without a hit: at the top dose activity, negative = inhibition, usual class: inhibitors | actives 8.8% (n = 350,000) | AID 504332, 2011; further: on the % scale 0 is the no-effect control and ±100 the full control effect; nearly all actives have a fitted effect of over 75% in size
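AlphaScreen detection with an anti-monomethyl H3K9 antibody quantified product after a 2 h room-temperature reaction containing 500 nM biotinylated H3K9 peptide, 20 µM SAM and 20 nM enzyme, which had been preincubated 15 min with compound.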
12-LOX inh: Primary qHTS assay for inhibitors of human arachidonate 12S-lipoxygenase (ALOX12): Round 2; Polyunsaturated fatty acid lipoxygenase ALOX12 (Homo sapiens), P18054; actives 1.1% (n = 580,000); Potency, µM (titrated, usually from 108 µM), for inactives: top-dose activity change, negative = inhibition, most hits filed as inhibitors; AID 1671190, 2021; purified 12hLO, xylenol orange hydroperoxide absorbance; further: on the % scale 0 is the no-effect control and ±100 the full control effect
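Hydroperoxide product was detected by ferrous iron/xylenol orange as the 573 to 405 nm absorbance ratio. Arachidonic acid at 40 uM (final) was turned over for 30 min at room temperature by 150 nM human 12hLO, pH 7.0 Hepes buffer, after 15 min compound preincubation.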
Active calls of the source: *; i = inactive; ? = inconclusive; . = not tested or not shown; [ ] = another dose, or the depositor's remark. In the library only some 8.7% were active in any assay of this set; here they are far more common. The call rests on the fitted dose curve; in most records, active means well fitted curve in the direction sought with a large enough effect; inconclusive means small, poorly fitted or top-dose-only effect, or another doubt; inactive means no such curve, though single readings can be large; an effect the other way counts as inactive or inconclusive. Potency means the concentration at half of the fitted maximal effect.

SMILES	BAZ2B block	HP1b chromo inh	JMJD2A Tudor inh	Sfp inh	G9a inh	12-LOX inh
O=C(NCc1cccnc1)[C@@H]1C[C@@H](O)CN1C1CCN(C(=O)c2cccs2)CC1	.	.	.	.	.	62%
Cc1cc(NC(=O)CN2C(=O)NC3(CCCCC3)C2=O)ccc1N1CCCC1	-31%	2%	-20%	.	8.9µM*	-12%
O=C(NN1C(=O)c2cc(Br)ccc2NC1c1cc(Br)cc(Br)c1O)c1ccncc1 (stereo not drawn)	?	-11%[57 µM]	-34%	2%	?	50µM*
CCOC(=O)c1c(NC(=O)C2=C(C)NC(=S)NC2c2ccccc2C(F)(F)F)sc(C)c1C (stereo not drawn)	-27%	-8%	-17%	16µM*	21%[59 µM]	25µM*
CCCCCCOc1ccc(C(=O)CCN(C)C)cc1	.	.	.	.	.	32µM*
O=C(c1ccc(C(F)(F)F)cc1)N1CCC(N2CCNC2=O)CC1	.	.	.	.	.	9%[6.33 µM]
O=C(Cc1cccc(Cl)c1)N1CCC2(CC1)CC(O)CCO2 (stereo not drawn)	.	.	.	.	.	-2%
COc1ccc(CC(=O)Nc2ccccc2N2CCCC2)cc1	?	7%	-36%	-3%	.	-10%
CCN(CC(=O)Nc1ccc(NC(C)=O)cc1)C(=O)c1cccc(-n2cccc2)c1	50µM*	?	-32%	.	50µM*	.
CCOc1c(Cl)cc(CNc2ccc3[nH]c(=O)[nH]c3c2)cc1OC	-31%	-13%	?	.	3.5µM*	-26%
S=c1[nH]nc(-c2ccc3c(c2)OCO3)n1-c1ccccc1	-3%	-14%	5µM*	-3%	1.6µM*	?
O=C(CNCCc1ccc(Cl)cc1)Nc1ccc(C(=O)N2CCCCC2)cc1	20µM*	?	3.2µM*	?	7.9µM*	?
COc1ccc(-c2nnc(C(C)Sc3nnc(-c4cccs4)n3C3CC3)o2)cc1 (stereo not drawn)	.	.	.	.	.	15%
COc1cccc(/C=N/NC(=O)c2ccc(=O)n(C)c2)c1O	?	17%	56µM*	14%	16%[59 µM]	3%
O=C(NNC(=O)C1C2C=CC(C2)C1C(=O)O)c1ccccc1 (stereo not drawn)	0%	7%	-8%	?	15%[59 µM]	-11%
O=C(CSc1nnc(Nc2ccccc2F)s1)Nc1cccc(S(=O)(=O)N2CCCCC2)c1	-10%	7%	?	9%	3.2µM*	2%
CS(=O)(=O)N1CCN(C2C3CC4CC(C3)CC2C4)CC1 (stereo not drawn)	-6%	?	10µM*	13%	.	-17%
Cc1occc1C(=O)NCc1cccc(CNC(=O)c2ccoc2C)c1	50µM*	?	56µM*	?	22µM*	.
COc1ccccc1NC(=O)Nc1nc(CC(=O)Nc2ccc(OC)c(OC)c2)cs1	1%	14%	-8%	.	20%[2.33 µM]	-7%
COc1ccc(Oc2c(C)oc3cc(OCC(=O)NCc4ccco4)ccc3c2=O)cc1	.	.	.	.	.	3%
Cn1cnc(S(=O)(=O)N2CC(N(C3CCOCC3)S(C)(=O)=O)C2)c1	.	.	.	.	.	23%
CC1=C(C(=O)Nc2ccccc2)C(c2ccc(C)o2)n2c(s/c(=C\c3ccco3)c2=O)=N1 (stereo not drawn)	50µM*	19%	-13%	50µM*	?	-9%
O=C(COC(=O)C12CC3CC(CC(C3)C1)C2)Nc1ccc2[nH]c(=O)[nH]c2c1	-27%	32%	-10%	2%	8%	.
Oc1ccc(-c2csc(Nc3ccc4c(c3)OCO4)n2)c(O)c1	.	?	56µM*	.	.	32µM*
CCCC(=O)Oc1c(Sc2ccc(C)cc2)c(C)nn1-c1ccccc1	37%	89%	-6%	.	2µM*	?
SMILES	BAZ2B block	HP1b chromo inh	JMJD2A Tudor inh	Sfp inh	G9a inh	12-LOX inh
CCOC(=O)C1CCCCN1Cc1cccc(OCc2ccccc2)c1 (stereo not drawn)	?	?	10µM*	?	.	23%
CC(C)N1CCC(C(=O)N2CCCN(Cc3cccs3)CC2)CC1	.	.	.	.	.	5%
C=CCNC(=O)c1nc(-c2ccc3[nH]ccc3c2)no1	.	.	.	.	.	-4%
Cc1ccc(C)c(C(=O)CSc2nnnn2C)c1	.	.	.	.	.	-17%
O=C(Nc1nnc(-c2ccco2)o1)C1CCCCC1	?	34%	89µM*	-2%	?	14%[57.4 µM]
CCOc1cc(/C=C2\SC(=O)N(c3ccc(O)cc3)C2=O)ccc1O	-11%	12%	-16%	-2%	13%[12.7 µM]	?
O=C(COc1ccc(Cl)cc1)N1CCC(Oc2ncccc2C(=O)N2CCCCC2)C1 (stereo not drawn)	.	.	.	.	.	60%
O=C(COC(=O)c1cccc(C(=O)OCC(=O)NC2CCCCC2)n1)NC1CCCCC1	12%	29%	?	11%	50µM*	-34%
N#Cc1c(-c2cccs2)cc(C2CC2)nc1SCC(N)=O	9%	46%	0%	-5%	9%[12.7 µM]	145%
C=CCC(NC(C)c1ccccc1)c1ccco1 (stereo not drawn)	50µM*	?	2.5µM*	?	.	?
Cc1ccc(NC(=O)N/C=C/c2ccco2)cc1C	-33%	7%	?	-21%	32µM*	28µM*
CCCCOc1ccc(CNC(=S)N/N=C/c2ccc(OC)c(OC)c2)cc1	8%	1%	-32%	14%	-15%[59 µM]	28µM*
CCOCCN1C(=O)NC(c2ccccc2)C2=C1COC2=O (stereo not drawn)	.	.	.	.	.	27%
COc1ccc2cnn(CC(=O)Nc3cc(F)ccc3F)c(=O)c2c1OC	.	.	.	.	.	-1%
OCCN1CCN(CC(O)COc2ccc3ccccc3c2)CC1 (stereo not drawn)	3%	25%	-33%	?	?	?
S=C(NCCc1ccccc1)N/N=C/c1c(Cl)cccc1Cl	-3%	35%	-4%	8%	48%[59 µM]	40µM*
Cc1cc(C)nc(NCC(O)CNc2ccccc2C)n1 (stereo not drawn)	-28%	-8%	-24%	11%	10%	-26%
COc1ccc2c(c1)CC/C(=C\c1ccc(OC)c(Cn3cccn3)c1)C2=O	-34%	-8%	-31%	45µM*	?	-26%
COC(=O)c1ccc(NC(=S)NCCCn2ccnc2)cc1	79µM*	4%	-23%	13%	-10%	-8%
Cc1ccc2oc3c(c(=O)c2c1)C(c1cccs1)N(CCCN(C)C)C3=O (stereo not drawn)	-23%	18%	-22%	?	40µM*	.
COc1ccc(S(=O)(=O)N2CCCCC2)cc1NC(=S)Nc1ccccc1	-8%	-2%	-23%	4%	-4%[59 µM]	-28%
CC(=O)NCC(=O)NCc1nnc2ccc(-c3ccc(C)c(C)c3)nn12	.	.	.	.	.	1%
